From PubChem BioAssay (Tox21) come the findings set out here.

Experiment [1] concerns the target Acetylcholinesterase (Homo sapiens) (UniProt P22303). Nature of the experiment: Acetylcholinesterase (AChE) small molecule antagonists: enzyme-based qHTS assay (AID 1347397; calls by dose curve; note: nearly all actives have a fitted effect of over 55% in size). To be noted: Potency: AChE enzyme activity inhibition; outcome: AChE enzyme activity inhibition. A digest of the protocol: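 Human recombinant acetylcholinesterase; substrate acetylthiocholine; thiocholine quantified with DTNB (colorimetric). Compound preincubation 30 min RT; reaction 10 min RT.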
In general terms: qHTS replaces the single test concentration by a dilution series.

The target is the same in experiment [2]. Nature of the experiment: Acetylcholinesterase (AChE) small molecule antagonists: fluorescence cell-based qHTS assay (AID 1347398; calls by dose curve; note: nearly all actives have a fitted effect of over 50% in size). Particulars: Potency: AChE activity; outcome: AChE activity. A digest of the protocol: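 Thiocholine generated from acetylthiocholine by SH-SY5Y cell AChE is detected with Thiolite Green (Ex/Em 490/520 nm) after 40 min at room temperature, following 30 min compound pretreatment at 37 C.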

The target in experiment [3] is Cytochrome P450 2D6 (Homo sapiens) (UniProt P10635). Nature of the experiment: Cytochrome P450 Family 2 Subfamily D Member 6 (CYP2D6) small molecule antagonists: luciferase reporter qHTS assay (AID 1671196). Note: nearly all actives have a fitted effect of over 50% in size. Note: potency is the fitted concentration of half-maximal effect. In outline:
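P450-Glo format: CYP2D6 converts a proluciferin substrate to luciferin in an NADPH-driven reaction lasting 1 h at room temperature. Light output, proportional to CYP2D6 activity, reflects interference by test chemicals.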

The target of experiment [4] is Cytochrome P450 2C19 (Homo sapiens) (UniProt P33261). Nature of the experiment: Cytochrome P450 Family 2 Subfamily C Member 19 (CYP2C19) small molecule antagonists: luciferase reporter qHTS assay (AID 1671197). Note: nearly all actives have a fitted effect of over 65% in size. Note: potency is the fitted concentration of half-maximal effect. A digest of the protocol:
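Enzyme-substrate mix with proluciferin substrate (P450-Glo CYP2C19 system) preincubated with compounds 10 min at room temperature; NADPH regeneration solution added, 37C for 1 h; detection reagent stops reaction, luminescence read after 20 min. Ketoconazole positive control.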
For orientation: A reporter such as luciferase makes a cellular process visible.

Experiment [5] concerns the target Cytochrome P450 1A2 (Homo sapiens) (UniProt P05177). Nature of the experiment: Cytochrome P450 Family 1 Subfamily A Member 2 (CYP1A2) small molecule antagonists: luciferase reporter qHTS assay (AID 1671199). Note: nearly all actives have a fitted effect of over 50% in size. Note: potency is the fitted concentration of half-maximal effect. A digest of the protocol:
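Inhibition of CYP1A2 conversion of proluciferin to luciferin, detected by luminescence. Reaction run 1 h at room temperature with NADPH regeneration after brief compound preincubation.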

Experiment [6] concerns the target Voltage-gated inwardly rectifying potassium channel KCNH2 (Homo sapiens) (UniProt Q12809). Nature of the experiment: Human Ether-a-go-go-Related Gene (hERG) channel small molecule antagonists: fluorescence cell-based qHTS assay (AID 1671200). Note: nearly all actives have a fitted effect of over 50% in size. Note: potency is the fitted concentration of half-maximal effect. In outline:
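Channel function was assessed by thallium flux. Cells seeded the previous day and kept at 37 C took up FluxOR II dye over 1 h in the dark at room temperature, then sat another 10 min before stimulation.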
For orientation: hERG is a cardiac potassium channel; its block is linked to QT prolongation.

In experiment [7] the target is Cytochrome P450 3A4 (Homo sapiens) (UniProt P08684). Nature of the experiment: Cytochrome P450 Family 3 Subfamily A Member 4 (CYP3A4) small molecule antagonists: luciferase reporter qHTS assay (AID 1671201). Note: nearly all actives have a fitted effect of over 50% in size. Note: potency is the fitted concentration of half-maximal effect. A digest of the protocol:
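Compounds in DMSO were pin-transferred onto CYP3A4 enzyme-substrate mix and held 10 min at room temperature. NADPH regenerating solution started the reaction for 1 h; luciferin detection reagent stopped it, and luminescence was read after 20 min.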

Experiment [8] has as its target Acetylcholinesterase (Homo sapiens) (UniProt P22303). Nature of the experiment: Acetylcholinesterase (AChE) small molecule antagonists: enzyme-based qHTS assay with human liver microsomes (AID 1347399; calls by dose curve; note: nearly all actives have a fitted effect of over 60% in size; note: potency is the fitted concentration of half-maximal effect). To be noted: Potency: qHTS inhibition; outcome: qHTS inhibition. A digest of the protocol:
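Recombinant human AChE (50 mU/mL in the enzyme mix) and human liver microsomes (0.25 mg/mL final) were preincubated with compound and NADPH (0.25 mg/mL final) for 30 min at 37 C. Acetylthiocholine/DTNB was then added; thiocholine was read colorimetrically after 10 min at room temperature.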

Experiment [9] addresses Cytochrome P450 2C9 (Homo sapiens) (UniProt P11712). Nature of the experiment: Cytochrome P450 Family 2 Subfamily C Member 9 (CYP2C9) small molecule antagonists: luciferase reporter qHTS assay (AID 1671198). Note: nearly all actives have a fitted effect of over 50% in size. Note: potency is the fitted concentration of half-maximal effect. A digest of the protocol:
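CYP2C9 activity was measured with a P450-Glo proluciferin substrate. Enzyme–substrate mix was held with compound for 10 min at room temperature, then NADPH regeneration solution was added for 1 h at 37C. Luciferin product was read as luminescence.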

“And” between values parts separate entries of the source, which are not always exact repeats. Equal entries are not always repeated. Results filed as inconclusive are left out. Where a structure was tested more than once in an assay, its records may differ in their call. The source made the active and inactive calls. Unless noted, calls come from the whole dose curve; as a rule, active = well fitted curve in the direction sought with a large enough effect in the repeat runs; inconclusive = weak or mixed curves; inactive = no such curve, though single readings can be large; an effect the other way counts as inactive or inconclusive.

Cytochrome P450 3A4 (Homo sapiens), sequence (P08684 whole entry, looked up): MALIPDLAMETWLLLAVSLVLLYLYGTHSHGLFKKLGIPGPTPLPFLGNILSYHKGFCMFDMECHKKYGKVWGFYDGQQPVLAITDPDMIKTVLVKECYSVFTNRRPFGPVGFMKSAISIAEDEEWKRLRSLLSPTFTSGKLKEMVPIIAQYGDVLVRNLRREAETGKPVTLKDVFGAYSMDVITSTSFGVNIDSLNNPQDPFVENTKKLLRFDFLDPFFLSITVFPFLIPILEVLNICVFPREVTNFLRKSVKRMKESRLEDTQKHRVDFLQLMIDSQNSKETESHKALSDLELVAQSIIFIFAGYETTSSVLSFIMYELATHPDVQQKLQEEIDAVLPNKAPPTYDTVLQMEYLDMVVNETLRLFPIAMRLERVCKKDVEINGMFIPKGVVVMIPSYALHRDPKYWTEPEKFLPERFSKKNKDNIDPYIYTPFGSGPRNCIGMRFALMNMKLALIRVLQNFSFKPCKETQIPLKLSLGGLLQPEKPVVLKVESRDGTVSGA
Acetylcholinesterase (Homo sapiens), sequence (P22303 whole entry, looked up): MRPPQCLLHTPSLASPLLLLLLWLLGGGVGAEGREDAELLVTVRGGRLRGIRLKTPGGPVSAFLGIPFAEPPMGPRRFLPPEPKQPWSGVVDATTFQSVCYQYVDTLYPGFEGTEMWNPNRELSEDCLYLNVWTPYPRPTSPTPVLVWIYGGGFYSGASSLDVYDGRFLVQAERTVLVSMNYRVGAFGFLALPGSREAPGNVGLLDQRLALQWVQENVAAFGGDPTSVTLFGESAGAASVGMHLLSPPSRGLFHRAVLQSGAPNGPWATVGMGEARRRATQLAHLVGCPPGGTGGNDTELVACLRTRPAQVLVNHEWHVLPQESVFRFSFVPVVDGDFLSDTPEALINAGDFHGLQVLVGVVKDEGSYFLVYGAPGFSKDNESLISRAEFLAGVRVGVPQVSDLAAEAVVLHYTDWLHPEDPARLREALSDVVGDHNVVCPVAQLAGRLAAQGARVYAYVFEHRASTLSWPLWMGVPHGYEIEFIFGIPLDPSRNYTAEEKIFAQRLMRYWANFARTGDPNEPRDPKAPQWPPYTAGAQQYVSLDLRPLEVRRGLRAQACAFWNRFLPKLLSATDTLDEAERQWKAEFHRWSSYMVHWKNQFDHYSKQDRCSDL
Cytochrome P450 1A2 (Homo sapiens), sequence (P05177 whole entry, looked up): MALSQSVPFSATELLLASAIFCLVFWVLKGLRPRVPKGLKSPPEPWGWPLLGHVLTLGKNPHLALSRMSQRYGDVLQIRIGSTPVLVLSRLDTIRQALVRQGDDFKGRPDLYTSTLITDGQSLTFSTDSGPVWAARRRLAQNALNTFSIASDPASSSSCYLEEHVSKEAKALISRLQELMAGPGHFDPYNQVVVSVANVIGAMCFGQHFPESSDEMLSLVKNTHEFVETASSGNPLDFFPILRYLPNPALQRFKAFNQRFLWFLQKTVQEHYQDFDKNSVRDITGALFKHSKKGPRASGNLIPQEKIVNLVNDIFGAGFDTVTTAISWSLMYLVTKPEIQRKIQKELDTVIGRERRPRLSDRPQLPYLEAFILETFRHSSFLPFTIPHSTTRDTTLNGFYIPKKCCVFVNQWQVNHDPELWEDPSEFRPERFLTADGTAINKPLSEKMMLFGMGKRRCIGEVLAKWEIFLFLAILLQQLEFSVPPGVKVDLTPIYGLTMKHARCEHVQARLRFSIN
Cytochrome P450 2C19 (Homo sapiens), sequence (P33261 whole entry, looked up): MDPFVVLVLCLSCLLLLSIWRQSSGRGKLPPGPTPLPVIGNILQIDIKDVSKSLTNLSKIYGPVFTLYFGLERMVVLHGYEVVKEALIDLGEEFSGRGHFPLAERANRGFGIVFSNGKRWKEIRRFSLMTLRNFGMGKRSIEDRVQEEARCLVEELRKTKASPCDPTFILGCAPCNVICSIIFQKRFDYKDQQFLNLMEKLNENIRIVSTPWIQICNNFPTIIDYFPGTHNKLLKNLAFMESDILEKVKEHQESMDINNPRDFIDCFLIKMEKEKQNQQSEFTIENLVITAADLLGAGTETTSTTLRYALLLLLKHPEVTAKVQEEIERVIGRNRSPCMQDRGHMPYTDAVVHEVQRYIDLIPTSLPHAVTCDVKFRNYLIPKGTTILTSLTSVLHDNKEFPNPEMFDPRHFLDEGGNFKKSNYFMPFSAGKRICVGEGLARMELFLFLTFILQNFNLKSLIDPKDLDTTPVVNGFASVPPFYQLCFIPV
Cytochrome P450 2D6 (Homo sapiens), sequence (P10635 whole entry, looked up): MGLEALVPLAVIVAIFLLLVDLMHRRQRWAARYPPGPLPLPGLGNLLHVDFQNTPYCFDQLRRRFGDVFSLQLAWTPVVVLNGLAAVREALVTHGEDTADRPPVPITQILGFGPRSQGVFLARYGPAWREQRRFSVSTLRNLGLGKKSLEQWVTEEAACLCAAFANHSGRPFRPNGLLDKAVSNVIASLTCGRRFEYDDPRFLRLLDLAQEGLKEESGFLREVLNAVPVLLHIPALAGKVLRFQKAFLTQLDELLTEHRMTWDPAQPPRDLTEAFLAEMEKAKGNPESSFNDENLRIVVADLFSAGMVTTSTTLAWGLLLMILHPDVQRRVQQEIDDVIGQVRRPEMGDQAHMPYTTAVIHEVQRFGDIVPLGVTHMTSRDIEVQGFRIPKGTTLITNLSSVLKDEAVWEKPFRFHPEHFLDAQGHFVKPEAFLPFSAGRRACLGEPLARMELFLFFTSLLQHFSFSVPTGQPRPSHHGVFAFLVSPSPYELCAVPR
Voltage-gated inwardly rectifying potassium channel KCNH2 (Homo sapiens), sequence (Q12809 whole entry, looked up): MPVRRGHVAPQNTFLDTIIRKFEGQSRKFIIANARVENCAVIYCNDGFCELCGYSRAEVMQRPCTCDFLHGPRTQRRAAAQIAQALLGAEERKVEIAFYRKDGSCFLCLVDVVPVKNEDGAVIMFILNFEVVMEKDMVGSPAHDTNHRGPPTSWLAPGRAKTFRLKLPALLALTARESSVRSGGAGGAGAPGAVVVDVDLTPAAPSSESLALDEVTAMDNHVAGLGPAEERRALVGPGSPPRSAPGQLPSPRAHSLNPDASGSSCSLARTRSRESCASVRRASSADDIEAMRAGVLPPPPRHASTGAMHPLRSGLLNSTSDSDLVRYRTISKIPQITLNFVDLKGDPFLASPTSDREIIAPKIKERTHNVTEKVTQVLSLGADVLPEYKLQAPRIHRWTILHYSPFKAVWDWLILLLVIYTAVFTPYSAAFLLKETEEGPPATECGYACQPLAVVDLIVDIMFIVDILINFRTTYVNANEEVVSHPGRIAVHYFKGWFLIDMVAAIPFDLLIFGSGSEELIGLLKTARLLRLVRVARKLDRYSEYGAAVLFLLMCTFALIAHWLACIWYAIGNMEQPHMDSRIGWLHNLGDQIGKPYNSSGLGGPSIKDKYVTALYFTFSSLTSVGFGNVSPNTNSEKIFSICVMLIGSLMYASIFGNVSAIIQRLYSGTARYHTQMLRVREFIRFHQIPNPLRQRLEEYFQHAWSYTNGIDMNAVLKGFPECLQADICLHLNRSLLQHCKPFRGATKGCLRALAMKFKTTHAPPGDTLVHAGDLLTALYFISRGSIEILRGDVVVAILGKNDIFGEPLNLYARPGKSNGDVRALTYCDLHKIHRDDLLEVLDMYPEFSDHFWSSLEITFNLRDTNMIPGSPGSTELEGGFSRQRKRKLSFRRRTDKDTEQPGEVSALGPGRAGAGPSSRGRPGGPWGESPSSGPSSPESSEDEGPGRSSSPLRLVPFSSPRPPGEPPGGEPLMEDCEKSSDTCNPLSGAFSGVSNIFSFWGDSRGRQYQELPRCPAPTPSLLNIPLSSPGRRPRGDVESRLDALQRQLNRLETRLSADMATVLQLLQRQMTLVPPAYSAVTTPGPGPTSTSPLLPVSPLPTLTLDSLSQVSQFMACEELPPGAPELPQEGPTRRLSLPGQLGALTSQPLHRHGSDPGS
Cytochrome P450 2C9 (Homo sapiens), sequence (P11712 whole entry, looked up): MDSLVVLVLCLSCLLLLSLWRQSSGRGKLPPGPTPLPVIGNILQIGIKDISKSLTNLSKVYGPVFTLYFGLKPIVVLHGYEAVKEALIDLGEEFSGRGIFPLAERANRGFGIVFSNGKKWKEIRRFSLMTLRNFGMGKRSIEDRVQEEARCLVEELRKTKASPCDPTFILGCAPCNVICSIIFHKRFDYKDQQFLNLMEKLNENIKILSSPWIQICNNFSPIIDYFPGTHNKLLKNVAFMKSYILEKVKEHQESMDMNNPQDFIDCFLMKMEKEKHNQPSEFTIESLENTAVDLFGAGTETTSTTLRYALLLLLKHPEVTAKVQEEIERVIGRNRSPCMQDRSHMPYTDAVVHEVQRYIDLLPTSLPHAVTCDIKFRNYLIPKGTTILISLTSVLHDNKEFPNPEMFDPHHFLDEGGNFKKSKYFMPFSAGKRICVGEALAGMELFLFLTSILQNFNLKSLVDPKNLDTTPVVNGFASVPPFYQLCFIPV

`CN(C1CCCCC1)C1CCCCC1`: the Potency result in [1], in experiment [2], in experiment [4], in [5], in experiment [6] and in experiment [7] was “inactive” throughout. The Potency in experiment [3] was 3.17 µM (active).

Turning to `FC(Cl)(Cl)C(F)(Cl)Cl`, the Potency entry in experiment [1], in [8], in [3], in experiment [4], in experiment [9] and in experiment [6] was “inactive” each time. The Potency entry in [7] is “inactive”.

As to `CON(C)C(=O)Nc1ccc(Cl)cc1`, the Potency result in [1], in experiment [8], in experiment [3], in experiment [6] and in [7] was “inactive” each time. The Potency in experiment [4] is 39.9 µM (active); in experiment [5], 7.1 µM (active).

For the molecule `O=C(O)C(O)C(O)C(=O)O` (configuration not stated), the Potency result in experiment [1], in experiment [2] and in experiment [6] was “inactive” each time.

For the molecule `O=S(=O)(Cl)Cl`, the Potency result in experiment [1], in [3], in [9], in experiment [5], in experiment [6] and in experiment [7] was “inactive” in each case.

Consider `C1CCNCC1`, for which the Potency entry in [1], in experiment [3], in [4], in experiment [9], in experiment [6] and in experiment [7] was “inactive” throughout. For the same molecule, the Potency in experiment [5] was 36.8 µM (active).

For `CCCSP(=S)(OCC)Oc1ccc(SC)cc1` (configuration not stated), the Potency result in [1] and in experiment [6] was “inactive” each time. The Potency is 25.2 µM (active) in [3]; 0.399 µM (active) in experiment [4]; 2.52 µM (active) in [9]; 2 µM (active) in experiment [5]; 3.17 µM (active) in experiment [7].

Take `C[C@@H]1C[C@@H]([C@H](O)CC2CC(=O)NC(=O)C2)C(=O)[C@@H](C)C1`: the Potency result in experiment [6] was “inactive”.

Turning to `FC(F)OC(F)(F)C(F)Cl` (configuration not stated), the Potency entry in [1], in experiment [8], in [4], in experiment [9], in [6] and in experiment [7] was “inactive” each time. Besides, in [5], the Potency is 35.6 µM (active).

As for `CCOC(=O)c1cn2nc(OP(=S)(OCC)OCC)cc2nc1C`, the Potency in experiment [8] is 2 µM (active); in experiment [3], 25.2 µM (active); in experiment [4] it was 2.52 µM (active); in [9], 5.03 µM (active); in experiment [5], 8.94 µM (active); in experiment [7] it was 28.3 µM (active).

For the molecule `COCc1cnc(C2=NC(C)(C(C)C)C(=O)N2)c(C(=O)O)c1` (configuration not stated), the Potency entry in experiment [1], in experiment [8], in experiment [3], in [6] and in experiment [7] was “inactive” throughout. Moreover, the Potency in [9] is 35.6 µM (active).

`CCCBr`: the Potency result in experiment [1], in experiment [8], in experiment [4], in experiment [9], in experiment [5] and in experiment [6] was “inactive” each time.

For the molecule `NP(N)(=O)NC(=O)c1ccc(F)cc1`, the Potency entry in experiment [1], in experiment [9], in experiment [6] and in experiment [7] was “inactive” throughout.

Consider `[Cl-].[Cl-].[Hg+2]`, for which the Potency in experiment [6] is 38.7 µM (active) and 6.92 µM (active).

`C=C(Cl)Cl`: the Potency result in experiment [1], in experiment [8], in [3], in [6] and in experiment [7] was “inactive” throughout. Besides, in experiment [4], the Potency was 75.6 µM (active).

In the case of `O=C(NCNC(=O)NC1C(=O)NC(=O)N1CO)NC1C(=O)NC(=O)N1CO` (configuration not stated), the Potency entry in [6] was “inactive”.

Take `CCNC(=O)NC(=O)/C(C#N)=N/OC`: the Potency result in [1], in [3], in experiment [4], in [6] and in experiment [7] was “inactive” in each case.

Take `Cc1ncc(C[n+]2csc(CCO)c2C)c(N)n1`: the Potency result in experiment [6] is “inactive”.

With `C1CS1`, the Potency entry in experiment [1], in experiment [3], in experiment [4], in experiment [9], in experiment [6] and in experiment [7] was “inactive” in each case. The Potency in experiment [5] was 64.9 µM (active).

For `Cc1ccc(N)c(C)c1`, the Potency entry in experiment [3] is “inactive and 896 nM (active)”; in experiment [4], 39.5 µM (active) and 7.12 µM (active); in experiment [9], 35.7 µM (active); in [5], 11.1 µM (active) and 2.83 µM (active); in experiment [7], 40 µM (active). Moreover, in experiment [6], the Potency result was “inactive”.

Regarding `CC(Cc1ccccc1)NCc1ccccc1Cl` (configuration not stated), the Potency result in experiment [1], in [9] and in [6] was “inactive” throughout. In addition, the Potency was 0.174 µM (active) in experiment [3], 1.38 µM (active) in experiment [4] and 15.5 µM (active) in experiment [5].
